Article PMC7862700, “An all-to-all approach to the identification of sequence-specific readers for epigenetic DNA modifications on cytosine”

How the values were obtained:
Experiment in all cases: DAPPL (digital affinity profiling via proximity ligation, sequencing); 10 mM Tris-HCl pH 7.5, 50 mM NaCl, 1 mM DTT, 4% glycerol, room temperature, 30 min; GST-TFs on glutathione beads, 16-mer random dsDNA library, 0.1% formaldehyde crosslink after washing; high values mean tight binding
Details in all cases: protein: recombinant; tags: N-terminal GST; dsDNA, one strand shown
ELK1 = biological target: T1, ELK1 (Homo sapiens, UniProt P19419 1-428)
T1 sequence: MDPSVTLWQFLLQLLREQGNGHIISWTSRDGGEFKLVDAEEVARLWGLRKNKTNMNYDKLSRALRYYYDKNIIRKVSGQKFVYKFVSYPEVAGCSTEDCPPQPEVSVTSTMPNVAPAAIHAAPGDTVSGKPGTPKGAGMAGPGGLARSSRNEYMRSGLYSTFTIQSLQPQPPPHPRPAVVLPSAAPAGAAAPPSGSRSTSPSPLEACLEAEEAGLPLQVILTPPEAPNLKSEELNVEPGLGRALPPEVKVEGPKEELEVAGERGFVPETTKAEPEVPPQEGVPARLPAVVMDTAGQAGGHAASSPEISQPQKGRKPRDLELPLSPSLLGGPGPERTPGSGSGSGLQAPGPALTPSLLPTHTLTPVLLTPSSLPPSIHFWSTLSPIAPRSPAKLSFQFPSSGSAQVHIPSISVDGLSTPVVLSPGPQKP
Summary of the method: (§1)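 In yeast, human transcription factors were expressed with a GST fusion, then pulled down on glutathione beads and given DNA barcodes. Pooled with a tag-only sample, they were exposed to 200 nmole of a 16-mer random double-stranded DNA library (Tris/NaCl/DTT/glycerol buffer, room temperature, 30 min), washed, crosslinked with 0.1% formaldehyde, proximity-ligated using BsaI/T4 ligase for 1 h at 37 °C, PCR-amplified and read on an Illumina NextSeq500. Each hexamer's frequency of reads for a factor, divided by the matching frequency for the tag-only sample, gives the binding signal.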

ERG = biological target: T2, ERG (Homo sapiens, UniProt P11308 1-479)
T2 sequence: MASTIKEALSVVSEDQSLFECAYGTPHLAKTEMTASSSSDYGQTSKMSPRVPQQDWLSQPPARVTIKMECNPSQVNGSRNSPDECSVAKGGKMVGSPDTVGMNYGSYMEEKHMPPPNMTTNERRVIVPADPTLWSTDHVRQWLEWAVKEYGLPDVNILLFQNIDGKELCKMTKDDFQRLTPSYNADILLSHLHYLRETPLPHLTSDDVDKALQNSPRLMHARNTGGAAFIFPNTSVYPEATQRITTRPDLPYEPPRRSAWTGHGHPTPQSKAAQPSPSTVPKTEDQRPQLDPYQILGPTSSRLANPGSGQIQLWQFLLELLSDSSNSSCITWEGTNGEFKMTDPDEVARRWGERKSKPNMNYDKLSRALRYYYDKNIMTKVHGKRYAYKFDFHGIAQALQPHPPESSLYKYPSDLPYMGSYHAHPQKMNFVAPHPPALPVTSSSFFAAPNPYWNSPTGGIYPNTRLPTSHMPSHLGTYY
Summary of the method: as §1

EHF = biological target: T3, EHF (Homo sapiens, UniProt Q9NZC4 1-300)
T3 sequence: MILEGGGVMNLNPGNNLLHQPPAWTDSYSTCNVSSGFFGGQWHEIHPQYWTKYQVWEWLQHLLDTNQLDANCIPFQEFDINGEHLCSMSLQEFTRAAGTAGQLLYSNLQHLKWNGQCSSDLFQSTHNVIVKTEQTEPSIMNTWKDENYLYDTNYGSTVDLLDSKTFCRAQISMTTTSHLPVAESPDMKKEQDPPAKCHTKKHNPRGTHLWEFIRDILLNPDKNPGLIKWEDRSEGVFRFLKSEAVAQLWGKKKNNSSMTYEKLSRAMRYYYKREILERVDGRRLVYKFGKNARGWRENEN
Summary of the method: as §1

SPIB = SPIB (Homo sapiens, UniProt Q01892 1-262)
Summary of the method: as §1

ELK3 = biological target: T4, ELK3 (Homo sapiens, UniProt P41970 1-407)
T4 sequence: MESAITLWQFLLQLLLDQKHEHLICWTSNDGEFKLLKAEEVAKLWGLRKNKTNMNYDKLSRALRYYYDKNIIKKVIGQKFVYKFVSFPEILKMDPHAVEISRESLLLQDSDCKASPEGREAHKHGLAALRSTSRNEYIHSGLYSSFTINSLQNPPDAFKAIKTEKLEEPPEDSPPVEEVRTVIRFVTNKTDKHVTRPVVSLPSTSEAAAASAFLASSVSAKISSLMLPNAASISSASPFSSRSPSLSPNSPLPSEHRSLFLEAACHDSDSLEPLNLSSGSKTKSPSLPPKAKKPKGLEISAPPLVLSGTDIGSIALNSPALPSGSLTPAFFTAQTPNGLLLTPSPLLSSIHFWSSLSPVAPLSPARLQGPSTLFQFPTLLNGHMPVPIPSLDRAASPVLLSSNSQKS
Summary of the method: as §1

FEV = biological target: T5, FEV (Homo sapiens, UniProt Q99581 1-238)
T5 sequence: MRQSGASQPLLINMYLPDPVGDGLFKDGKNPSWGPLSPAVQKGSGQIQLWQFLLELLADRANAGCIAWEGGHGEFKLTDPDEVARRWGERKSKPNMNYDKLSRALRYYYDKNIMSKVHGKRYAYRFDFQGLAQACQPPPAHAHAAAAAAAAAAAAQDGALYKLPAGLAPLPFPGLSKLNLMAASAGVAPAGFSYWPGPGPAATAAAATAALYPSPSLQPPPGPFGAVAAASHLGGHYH
Summary of the method: as §1

ELK4 = biological target: T6, ELK4 (Homo sapiens, UniProt P28324-2 1-405)
T6 sequence: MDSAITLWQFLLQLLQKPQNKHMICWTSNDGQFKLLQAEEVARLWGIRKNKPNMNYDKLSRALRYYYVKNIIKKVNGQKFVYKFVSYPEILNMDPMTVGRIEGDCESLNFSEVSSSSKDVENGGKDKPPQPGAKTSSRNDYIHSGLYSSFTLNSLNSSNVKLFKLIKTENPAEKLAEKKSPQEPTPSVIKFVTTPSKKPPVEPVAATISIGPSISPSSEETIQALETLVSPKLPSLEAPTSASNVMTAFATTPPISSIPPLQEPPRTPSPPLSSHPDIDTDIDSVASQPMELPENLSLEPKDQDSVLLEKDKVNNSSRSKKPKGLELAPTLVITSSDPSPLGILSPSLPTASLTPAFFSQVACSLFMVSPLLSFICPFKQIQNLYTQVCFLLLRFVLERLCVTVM
Summary of the method: as §1

ETV2 = biological target: T7, ETV2 (Homo sapiens, UniProt O00321 1-342)
T7 sequence: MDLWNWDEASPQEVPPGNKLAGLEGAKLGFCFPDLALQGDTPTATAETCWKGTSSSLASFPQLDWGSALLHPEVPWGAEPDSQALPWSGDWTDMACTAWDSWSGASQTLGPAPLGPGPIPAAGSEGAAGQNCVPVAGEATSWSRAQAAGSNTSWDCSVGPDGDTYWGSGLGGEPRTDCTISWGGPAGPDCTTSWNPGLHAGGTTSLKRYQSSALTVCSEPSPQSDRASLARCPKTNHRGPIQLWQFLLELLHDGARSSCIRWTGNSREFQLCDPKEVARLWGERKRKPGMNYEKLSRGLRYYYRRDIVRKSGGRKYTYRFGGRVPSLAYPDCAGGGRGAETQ
Summary of the method: as §1

ETV3L = biological target: T8, ETV3L (Homo sapiens, UniProt Q6ZN32 1-361)
T8 sequence: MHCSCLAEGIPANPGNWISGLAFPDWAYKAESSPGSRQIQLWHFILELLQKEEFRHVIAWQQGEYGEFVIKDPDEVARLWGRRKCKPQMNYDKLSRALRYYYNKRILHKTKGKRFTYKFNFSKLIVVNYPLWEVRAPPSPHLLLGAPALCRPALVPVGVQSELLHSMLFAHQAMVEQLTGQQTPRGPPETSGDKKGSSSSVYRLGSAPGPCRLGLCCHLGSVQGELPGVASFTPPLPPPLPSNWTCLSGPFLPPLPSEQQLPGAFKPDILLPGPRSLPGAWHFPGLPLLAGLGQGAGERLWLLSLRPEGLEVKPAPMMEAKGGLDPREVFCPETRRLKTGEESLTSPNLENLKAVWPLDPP
Summary of the method: as §1

ETV3 = biological target: T9, ETV3 (Homo sapiens, UniProt P41162-2 1-143)
T9 sequence: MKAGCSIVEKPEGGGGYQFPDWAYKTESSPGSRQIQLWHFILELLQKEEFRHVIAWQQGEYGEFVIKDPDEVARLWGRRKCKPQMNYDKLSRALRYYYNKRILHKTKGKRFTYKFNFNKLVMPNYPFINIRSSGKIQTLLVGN
Summary of the method: as §1

ETV6 = ETV6 (Homo sapiens, UniProt P41212 1-452)
Summary of the method: as §1

Chain of ETV6 (P41212 whole entry): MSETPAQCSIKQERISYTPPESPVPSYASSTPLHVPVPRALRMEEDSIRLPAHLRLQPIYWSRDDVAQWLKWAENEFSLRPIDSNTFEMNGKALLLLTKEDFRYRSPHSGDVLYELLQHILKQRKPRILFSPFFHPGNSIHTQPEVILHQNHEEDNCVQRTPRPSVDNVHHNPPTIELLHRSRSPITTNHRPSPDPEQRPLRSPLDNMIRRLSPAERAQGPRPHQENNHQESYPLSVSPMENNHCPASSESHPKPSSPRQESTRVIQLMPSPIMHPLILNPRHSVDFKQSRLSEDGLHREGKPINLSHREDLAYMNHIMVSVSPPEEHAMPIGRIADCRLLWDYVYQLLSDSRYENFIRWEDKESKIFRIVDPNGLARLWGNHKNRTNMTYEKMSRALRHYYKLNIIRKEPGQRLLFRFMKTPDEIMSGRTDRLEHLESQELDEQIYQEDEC
Chain of SPIB (Q01892 whole entry): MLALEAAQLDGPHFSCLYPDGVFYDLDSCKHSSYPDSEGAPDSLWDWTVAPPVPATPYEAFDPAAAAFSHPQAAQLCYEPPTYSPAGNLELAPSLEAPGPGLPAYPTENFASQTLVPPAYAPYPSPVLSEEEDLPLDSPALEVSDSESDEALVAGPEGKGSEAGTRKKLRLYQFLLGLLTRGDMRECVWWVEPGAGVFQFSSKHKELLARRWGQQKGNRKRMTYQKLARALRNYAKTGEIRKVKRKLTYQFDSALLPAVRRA

CCGGCG was tested, and the binding signal (ELK1) was 1.09 fold enrichment (6-mer frequency, TF over GST control), the binding signal (ERG) was 1.09 fold enrichment (6-mer frequency, TF over GST control) and the binding signal (EHF) was 1.03 fold enrichment (6-mer frequency, TF over GST control). The binding signal (SPIB) was 1.15 fold enrichment (6-mer frequency, TF over GST control), the binding signal (ELK3) was 1.02 fold enrichment (6-mer frequency, TF over GST control) and the binding signal (FEV) was 1.25 fold enrichment (6-mer frequency, TF over GST control). For the same sequence, the binding signal (ELK4) was 1.14 fold enrichment (6-mer frequency, TF over GST control), the binding signal (ETV2) was 1.04 fold enrichment (6-mer frequency, TF over GST control) and the binding signal (ETV3L) was 1.07 fold enrichment (6-mer frequency, TF over GST control). For the same sequence, the binding signal (ETV3) was 1.05 fold enrichment (6-mer frequency, TF over GST control) and the binding signal (ETV6) was 1.11 fold enrichment (6-mer frequency, TF over GST control).
